Test systems include RPMI-8226 leukemia; OVCAR-8 ovarian; OVCAR-5 ovarian; SK-OV-3 ovarian; IGROV1 ovarian; OVCAR-3 ovarian; HS 578T breast; NCI/ADR-RES ovarian; T-47D breast; OVCAR-4 ovarian.
Holding throughout (assay): NCI-60 one-dose screen, 48 h (100 = growth as untreated, 0 = no growth, -100 = all killed)
Common to all, as to conditions: 10 µM unless noted

SMILES strings stand for the structures. The panel holds about 83,000 compounds, 20% with a hit somewhere; the sample as a whole holds those more often.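 Plates (96-well) were seeded with cells, treated with compound at one concentration, and incubated for 48 hours before percent growth was determined.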 A number with no mark means an inactive call. Calls of active or inactive are those of the source. The calls were made as follows: active = growth percent below 10; inactive = the rest.

As for `c1ccc2cc3c(Nc4ccc(N5CCOCC5)cc4)ccnc3cc2c1`, the growth with RPMI-8226 leukemia was 60.1%; in the test on OVCAR-8 ovarian, 94.3%; with OVCAR-5 ovarian, 97%; in the test with SK-OV-3 ovarian, 107%; with IGROV1 ovarian, 89.5%; in the test on OVCAR-3 ovarian it was 96%. Further, the growth was 103% with HS 578T breast, 91.1% with NCI/ADR-RES ovarian and 95.5% in the test with T-47D breast.
In the case of `COc1cc(/C(C#N)=C/c2nc3c(N4CCOCC4)nc(Cl)nc3n2C)cc(OC)c1OC`, the growth in the test with RPMI-8226 leukemia was 7.11% (active); in the test with OVCAR-8 ovarian, 21.8%; in the test with OVCAR-5 ovarian it was 34.6%; in the test with OVCAR-4 ovarian, 21.9%; in the test on IGROV1 ovarian, 8.43% (active); in the test on OVCAR-3 ovarian, 0.593% (active). The figures for the growth in the test on HS 578T breast, in the test on NCI/ADR-RES ovarian and with T-47D breast were 0.385% (active), 8.53% (active) and 33.9%, respectively.
With `CCOC(=O)c1ccc2[nH]c(-c3ccccc3)cc(=O)c2c1`, the growth in the test with RPMI-8226 leukemia was 88.2%; in the test on OVCAR-8 ovarian, 97.6%; in the test on OVCAR-5 ovarian, 101%; in the test with SK-OV-3 ovarian, 112%; in the test on IGROV1 ovarian it was 92.5%; in the test with OVCAR-3 ovarian, 106%. Further, the growth in the test on HS 578T breast is 104%; in the test on NCI/ADR-RES ovarian, 102%; in the test with T-47D breast it was 105%.
In the case of `C[n+]1c2ccccc2nc2ccc(NCCO)cc21`, the growth with RPMI-8226 leukemia is 66.8%; in the test on OVCAR-8 ovarian it was 82.1%; in the test with OVCAR-5 ovarian, 102%; with SK-OV-3 ovarian, 112%; in the test with IGROV1 ovarian, 63.9%; in the test on OVCAR-3 ovarian, 79.2%. Besides, the values for the growth in the test with HS 578T breast, in the test on NCI/ADR-RES ovarian and in the test with T-47D breast were 82.7%, 86.4% and 91.9%, respectively.
As to `CSc1nc2c(c(=O)n1C)N=C1c3ccccc3C(=O)C1C(c1ccccc1)N2` (centres undefined), the growth with RPMI-8226 leukemia is 94.9%; in the test with OVCAR-8 ovarian it was 77.7%; in the test with OVCAR-5 ovarian, 87.9%; with SK-OV-3 ovarian, 72.4%; in the test with IGROV1 ovarian, 30.4%; in the test on OVCAR-3 ovarian, 39.4%. Also, the growth in the test with HS 578T breast was 71.8%; in the test with NCI/ADR-RES ovarian it was 55.8%.
On to `COc1ccc(N(C)c2nc(N)nc3sc4c(c23)CCCC4)cc1`, for which the growth in the test on RPMI-8226 leukemia is 25.3%; in the test on OVCAR-8 ovarian, 14%; with OVCAR-5 ovarian it was 49.8%; in the test with SK-OV-3 ovarian, 20.7%; in the test with IGROV1 ovarian, 17.2%; in the test on OVCAR-3 ovarian it was 1.77% (active). In addition, the figures for the growth in the test on HS 578T breast and with NCI/ADR-RES ovarian were 26.9% and 2.25% (active), respectively.
For the molecule `O=C(CSc1ccc2nnc(-c3cccc(F)c3)n2n1)Nc1ccc2c(c1)OCO2`, the growth is 52.3% in the test with RPMI-8226 leukemia; 53.4% with OVCAR-8 ovarian; 113% with OVCAR-5 ovarian; 100% in the test on SK-OV-3 ovarian; 54.8% in the test with IGROV1 ovarian; 48.3% in the test on OVCAR-3 ovarian. Further, the growth with HS 578T breast is 76.4%; in the test on NCI/ADR-RES ovarian it was 48.4%; in the test on T-47D breast it was 56.2%.
As to `COc1ccccc1CNC(=O)C1c2ccccc2C(=O)N(CC(C)C)C1c1cccs1` (centres undefined), the growth in the test with RPMI-8226 leukemia was 2.15% (active); in the test with OVCAR-8 ovarian, 50.5%; in the test with OVCAR-5 ovarian, 84.2%; in the test on SK-OV-3 ovarian, 106%; with IGROV1 ovarian it was 71.8%; in the test on OVCAR-3 ovarian, 58%. Also, the growth in the test with HS 578T breast was 68.8%; in the test on NCI/ADR-RES ovarian, 71.4%; with T-47D breast, 42.5%.
As for `O=C(Nc1ccccc1O)c1ccc(Oc2cccc(C(=O)Nc3ccccc3O)c2)cc1`, the growth with RPMI-8226 leukemia is 8.97% (active); with OVCAR-8 ovarian it was 16.7%; in the test on OVCAR-5 ovarian it was 50.7%; with SK-OV-3 ovarian it was 26.6%; in the test on IGROV1 ovarian it was 18.6%; in the test with OVCAR-3 ovarian, 27.3%. The results for the growth in the test on HS 578T breast, in the test with NCI/ADR-RES ovarian and with T-47D breast were 40.6%, 5.02% (active) and 26.1%, respectively.
In the case of `CCCCc1ccc(NS(=O)(=O)c2cc3c4c(c2)CCN4C(=O)CC3)cc1`, the growth was 21.9% with RPMI-8226 leukemia; 15.9% in the test on OVCAR-8 ovarian; 52.5% with OVCAR-5 ovarian; 30.8% with SK-OV-3 ovarian; 11.3% with IGROV1 ovarian; 32.2% in the test with OVCAR-3 ovarian. Moreover, the growth is 47.8% with HS 578T breast, 7.47% (active) in the test on NCI/ADR-RES ovarian and 25.4% in the test on T-47D breast.
In the case of `CN1C(=O)N(C)C2Nn3c(s/c(=C4\C(=O)N(CCc5ccccc5)c5ccccc54)c3=O)=NC21` (centres undefined), the growth in the test with RPMI-8226 leukemia is 57.2%; in the test with OVCAR-8 ovarian, 80.9%; in the test with OVCAR-5 ovarian, 75.2%; with SK-OV-3 ovarian, 76.9%; in the test on IGROV1 ovarian, 83%; with OVCAR-3 ovarian, 39.7%. The results for the growth with HS 578T breast, in the test with NCI/ADR-RES ovarian and with T-47D breast were 70.5%, 43.8% and 67.6%, respectively.
On to `O=S(=O)(Nc1ncccn1)c1ccc(NC2Nc3nc4ccccc4nc3S2)cc1` (centres undefined), for which the growth was 99% in the test on RPMI-8226 leukemia; 98.8% with OVCAR-8 ovarian; 96.4% in the test on OVCAR-5 ovarian; 102% in the test on OVCAR-4 ovarian; 96.3% with IGROV1 ovarian; 109% with OVCAR-3 ovarian. For the same molecule, the growth with HS 578T breast is 95.9%; with NCI/ADR-RES ovarian, 99.6%; with T-47D breast it was 101%.
For `COc1cc(/C=C2\CN(C)C/C(=C\c3cc(CN4CCCC4)c(O)c(OC)c3)C2=O)cc(CN2CCCC2)c1O`, the growth in the test on RPMI-8226 leukemia is 81%; with OVCAR-8 ovarian, 65.5%; with OVCAR-5 ovarian, 94.5%; in the test on OVCAR-4 ovarian, 65.8%; with IGROV1 ovarian, 82%; in the test on OVCAR-3 ovarian it was 50%. The growth in the test on HS 578T breast is 87.8%; in the test on NCI/ADR-RES ovarian it was 100%; in the test with T-47D breast, 79.7%.
`CCOC(=O)C1=C(C)N=c2s/c(=C\c3cc(Cl)ccc3O)c(=O)n2C1c1ccc(OC)cc1` (centres undefined): the growth with RPMI-8226 leukemia was 78.6%; with OVCAR-8 ovarian, 90.4%; in the test on OVCAR-5 ovarian it was 93.1%; in the test with SK-OV-3 ovarian, 104%; with IGROV1 ovarian, 87.6%; in the test on OVCAR-3 ovarian, 95.5%. Moreover, the growth in the test with HS 578T breast was 117%; in the test with NCI/ADR-RES ovarian it was 85.6%; with T-47D breast, 82%.
In the case of `COc1ccc(/C=c2\sc3n(c2=O)NC2C(N=3)N(C)C(=O)N2C)cc1` (centres undefined), the growth in the test with RPMI-8226 leukemia was 96.1%; in the test on OVCAR-8 ovarian it was 101%; in the test with OVCAR-5 ovarian, 95.1%; in the test on OVCAR-4 ovarian, 100%; in the test on IGROV1 ovarian, 99.8%; with OVCAR-3 ovarian, 102%. The growth was 95.9% with HS 578T breast, 100% with NCI/ADR-RES ovarian and 102% with T-47D breast.
Turning to `O=C(Nc1ccc(Br)cc1F)c1cc(F)ccc1O`, the growth was -28.9% (active) in the test with RPMI-8226 leukemia; 8.95% (active) with OVCAR-8 ovarian; 25.3% in the test with OVCAR-5 ovarian; 1.4% (active) in the test on SK-OV-3 ovarian; 19.2% in the test with IGROV1 ovarian; 9.86% (active) in the test on OVCAR-3 ovarian. In addition, the growth was 1.14% (active) in the test on HS 578T breast and 9.89% (active) in the test on NCI/ADR-RES ovarian.
Turning to `COc1ccc(Cn2c(Br)c3c(c2-c2cc(OC)c(OC)c(OC)c2)CCc2sc(NC(C)=O)nc2-3)cc1`, the growth was 53.5% with RPMI-8226 leukemia; 60.4% with OVCAR-8 ovarian; 96.8% in the test with OVCAR-5 ovarian; 35.5% in the test on SK-OV-3 ovarian; 6.54% (active) with IGROV1 ovarian; -14.4% (active) in the test on OVCAR-3 ovarian. Moreover, the growth was 24.6% in the test with HS 578T breast, 27.1% with NCI/ADR-RES ovarian and 37.2% with T-47D breast.
For `CC(C)CCOc1ccc(-c2n[nH]c(C(F)(F)F)c2-c2cncc(C#N)c2)c(O)c1`, the growth with RPMI-8226 leukemia is -31.8% (active); in the test with OVCAR-8 ovarian, 12.5%; in the test with OVCAR-5 ovarian it was 36.9%; in the test with SK-OV-3 ovarian, -7.94% (active); in the test on IGROV1 ovarian, 46.9%; with OVCAR-3 ovarian it was 2.95% (active). In addition, the growth in the test with HS 578T breast is 18%; in the test on NCI/ADR-RES ovarian, 2.45% (active); in the test on T-47D breast it was 2.83% (active).

The record behind these values is PubChem BioAssay (NCI).
